Active and inactive are the calls of the source. Rule as the data show it: active = inhibition above about 31%; inactive = the rest.

The target in this assay is N-formyl peptide receptor 2 (Homo sapiens) (UniProt P25090). The experiment in a line: human FPR2 ligand displacement single-point screen – cell-based, flow cytometry, single concentration (AID 765). Particulars: FPRL1-expressing cells, fluorescent ligand binding inhibition, hits give high values; at 5.1 µM unless noted.
Chain of N-formyl peptide receptor 2 (Homo sapiens) (P25090 whole entry, looked up): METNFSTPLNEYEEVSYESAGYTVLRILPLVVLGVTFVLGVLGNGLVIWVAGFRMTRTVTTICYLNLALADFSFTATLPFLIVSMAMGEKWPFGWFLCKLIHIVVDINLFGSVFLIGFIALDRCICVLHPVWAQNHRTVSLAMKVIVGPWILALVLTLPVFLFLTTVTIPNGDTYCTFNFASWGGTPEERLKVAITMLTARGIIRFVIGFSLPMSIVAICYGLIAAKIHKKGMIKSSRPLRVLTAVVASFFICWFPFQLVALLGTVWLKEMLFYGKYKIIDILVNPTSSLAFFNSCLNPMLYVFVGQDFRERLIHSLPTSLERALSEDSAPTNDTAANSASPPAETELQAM
For orientation: inhibition means the relative decrease from the control value, in per cent. `COc1ccc(-c2cc(C(F)(F)F)nc(N3CCN(Cc4ccccc4)CC3)n2)cc1OC`: the inhibition is 69.2% [at 4.9 µM] (active). The same measure for `COc1ccc(-c2cc(C(F)(F)F)nc(N3CCN(C)CC3)n2)cc1`: -15.1% [at 6.3 µM] (inactive). Next, `COc1ccc(-c2cn3cccnc3n2)cc1NC(=O)c1ccc(C(C)(C)C)cc1`: -1% [at 5.6 µM] (inactive). Next, `FC(F)(F)c1cc(-c2cccs2)nc(N2CCN(Cc3ccccc3)CC2)n1`: 12.5% [at 5.5 µM] (inactive). For the compound `CC(C)(C)OC(=O)N1CCN(c2nc(-c3ccccc3Cl)c3cc(Br)ccc3n2)CC1`, the inhibition was -9.1% [at 4.4 µM] (inactive).

Take `O=C(O)/C=C/C(=O)N1CCN(c2nc(-c3ccccc3)c3ccccc3n2)CC1`: the inhibition was 6.6% [at 5.7 µM] (inactive). With `O=C(O)CCC(=O)N1CCN(c2nc(-c3ccccc3)c3cc(Br)ccc3n2)CC1`, the inhibition was -3.9% [at 4.7 µM] (inactive). With `COc1ccc(-c2cn3cccnc3n2)cc1NC(=O)c1ccc(F)c(F)c1`, the inhibition is -13.5% [at 5.8 µM] (inactive).

Regarding `COc1ccc(-c2cn3cccnc3n2)cc1NC(=O)c1cc(C)cc(C)c1`, the inhibition is 4.9% [at 6 µM] (inactive). The same measure for `COc1ccc(-c2cn3cccnc3n2)cc1NC(=O)c1ccc(C(F)(F)F)cc1`: -3.6% [at 5.4 µM] (inactive); for `COc1ccc(-c2cn3cccnc3n2)cc1NC(=O)C1CC1`: 71.5% [at 7.2 µM] (active); for `COc1ccc(-c2cc(-c3ccc(F)cc3)nc(N3CCN(C)CC3)n2)cc1`: -2.6% [at 5.9 µM] (inactive). For `O=C(C1CCCCC1)N1CCN(c2nc(-c3ccccc3Cl)c3cc(Br)ccc3n2)CC1`, the inhibition was -6.3% [at 4.3 µM] (inactive).

For `CCCC(=O)Nc1cccc(-c2cn3cccnc3n2)c1`, the inhibition was -2.8% [at 7.9 µM] (inactive). Next, `Cc1ccccc1N1CCN(c2nc(-c3ccccc3)c3cc(Br)ccc3n2)CC1`: 0.2% [at 4.8 µM] (inactive); `FC(F)(F)c1cc(-c2ccccc2)nc(N2CCN(c3ccccc3)CC2)n1`: -10.6% [at 5.8 µM] (inactive); `CCCC(=O)Nc1cc(-c2cn3cccnc3n2)ccc1OC`: 2.2% [at 7.2 µM] (inactive).

Turning to `CC1(C)CC(=O)c2cnc(N3CCN(Cc4ccc5c(c4)OCO5)CC3)nc2C1`, the inhibition is -3.3% [at 5.6 µM] (inactive). Next, `COc1ccc(-c2cn3cccnc3n2)cc1NC(=O)c1ccc(OC)c(OC)c1`: -6% [at 5.5 µM] (inactive).

For `O=C(c1ccccc1Cl)N1CCN(c2nc(-c3ccccc3)c3cc(Cl)ccc3n2)CC1`, the inhibition is 4.5% [at 4.8 µM] (inactive).

On to `CC1CCc2nc(N3CCN(Cc4ccccc4)CC3)nc(C(F)(F)F)c2C1` (centres undefined), for which the inhibition was -10.7% [at 5.7 µM] (inactive). The same measure for `COc1ccc(C2CC(=O)c3cnc(N4CCN(Cc5ccc6c(c5)OCO6)CC4)nc3C2)cc1OC` (centres undefined): 11.9% [at 4.4 µM] (inactive); for `CCOC(=O)N1CCN(c2nc(-c3ccc(Cl)cc3)cc(C(F)(F)F)n2)CC1`: -12% [at 5.4 µM] (inactive); for `FC(F)(F)c1cc(-c2cccs2)nc(N2CCN(C(c3ccccc3)c3ccccc3)CC2)n1`: -11% [at 4.6 µM] (inactive).

Regarding `COc1ccc(-c2cn3cccnc3n2)cc1NC(=O)c1ccccc1Cl`, the inhibition is 19% [at 5.9 µM] (inactive).

In the case of `COc1ccc(-c2cn3cccnc3n2)cc1NC(=O)c1ccc(Cl)cc1`, the inhibition was 3% [at 5.9 µM] (inactive). The same measure for `COc1ccc(-c2cn3cccnc3n2)cc1NC(=O)c1cc(Br)ccc1Cl`: 4.3% [at 4.9 µM] (inactive); for `O=C(c1ccc(Cl)cc1)N1CCN(c2nc(-c3ccccc3)c3ccccc3n2)CC1`: 1.6% [at 5.2 µM] (inactive); for `COc1ccc(-c2cn3cccnc3n2)cc1NC(=O)CCCc1ccccc1`: -8.7% [at 5.8 µM] (inactive). The same measure for `COc1cccc(C(=O)Nc2cc(-c3cn4cccnc4n3)ccc2OC)c1`: 12.2% [at 5.9 µM] (inactive); for `Clc1cccc(-c2nc(N3CCN(C4CCCCC4)CC3)nc3c2COc2ccccc2-3)c1`: -1.5% [at 4.8 µM] (inactive). Next, `COc1ccc(-c2cn3cccnc3n2)cc1NC(=O)c1ccccc1F`: 0.8% [at 6.1 µM] (inactive); `COc1ccc(-c2cn3cccnc3n2)cc1NC(=O)c1cccc(Br)c1`: 0.7% [at 5.3 µM] (inactive). Consider `O=C(O)C1CC=CCC1C(=O)N1CCN(c2nc(-c3ccccc3Cl)c3cc(Br)ccc3n2)CC1` (centres undefined), for which the inhibition was -6.7% [at 4 µM] (inactive).
